# Columns and labels:
# Experiment in all cases: PBM binding z-score (relative to random genomic background probes); higher = stronger binding; sequences stand for … in GC…GCGATTGACAGCGTAGAATGAAGG
# [1] = test system: FXR:RXRa (NR concentration 270 nM, RXRa partner concentration 90 nM)
# Summary of the method: (§1)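 Probes were double-stranded and carried 34-nt variable regions with direct-repeat seeds, single-nucleotide variants, half-site ablations and random human genomic background sequences, printed on custom Agilent 4×180K protein-binding microarrays. Arrays were incubated 1 h with ligand-free nuclear receptor dimers in PBS pH 7.4, 2% milk, 0.02% Triton X-100, 1 mM DTT, 0.2 mg/mL BSA and 0.4 mg/ml salmon testes DNA. Antibodies against each partner (one per run) detected binding, and scanned fluorescence was regression-normalized. Binding z-scores use the random background probes as reference.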
# [2] = test system: LXRa:RXRa (NR concentration 270 nM, RXRa partner concentration 90 nM)
# Summary of the method: as §1
# [3] = test system: LXRa homodimer (NR concentration 270 nM)
# Summary of the method: as §1
# [4] = test system: LXRb:RXRa (NR concentration 270 nM, RXRa partner concentration 90 nM)
# Summary of the method: as §1
# [5] = test system: LXRb homodimer (NR concentration 270 nM)
# Summary of the method: as §1
# [6] = test system: PPARa:RXRa (NR concentration 270 nM, RXRa partner concentration 90 nM)
# Summary of the method: as §1
# [7] = test system: PPARg:RXRa (NR concentration 180 nM, RXRa partner concentration 90 nM)
# Summary of the method: as §1
# [8] = test system: PPARg:RXRa 270nM:90nM, anti-RXR (NR concentration 270 nM, RXRa partner concentration 90 nM)
# Summary of the method: as §1
# [9] = test system: PPARg:RXRa 30nM:10nM, anti-RXR (NR concentration 30 nM, RXRa partner concentration 10 nM)
# Summary of the method: as §1
# [10] = test system: PPARg:RXRa 90nM:30nM, anti-RXR (NR concentration 90 nM, RXRa partner concentration 30 nM)
# Summary of the method: as §1
# [11] = test system: PPARg:RXRa DBDmut IVT, anti-RXR (DBD mutation: RXRa K156A/R161A, NR concentration 270 nM, RXRa partner concentration 90 nM)
# Summary of the method: as §1
# [12] = test system: PPARg:RXRa IVT, anti-PPARg (NR concentration 270 nM, RXRa partner concentration 90 nM)
# Summary of the method: as §1
# [13] = test system: PPARg DBDmut:RXRa IVT, anti-PPARg (DBD mutation: PPARg1 K132A/R137A, NR concentration 270 nM, RXRa partner concentration 90 nM)
# Summary of the method: as §1
# [14] = test system: PPARg DBDmut IVT, anti-PPARg (DBD mutation: PPARg1 K132A/R137A, NR concentration 270 nM)
# Summary of the method: as §1
# [15] = test system: PPARg homodimer (NR concentration 180 nM)
# Summary of the method: as §1
# [16] = test system: PXR:RXRa (NR concentration 270 nM, RXRa partner concentration 90 nM)
# Summary of the method: as §1
# [17] = test system: PXR homodimer (NR concentration 270 nM)
# Summary of the method: as §1
# [18] = test system: RARa:RXR (NR concentration 270 nM, RXRa partner concentration 90 nM)
# Summary of the method: as §1
# [19] = test system: RARa homodimer (NR concentration 270 nM)
# Summary of the method: as §1
# [20] = test system: RARb:RXRa (NR concentration 270 nM, RXRa partner concentration 90 nM)
# Summary of the method: as §1
Sequence,PBM binding z-score [1],PBM binding z-score [2],PBM binding z-score [3],PBM binding z-score [4],PBM binding z-score [5],PBM binding z-score [6],PBM binding z-score [7],PBM binding z-score [8],PBM binding z-score [9],PBM binding z-score [10],PBM binding z-score [11],PBM binding z-score [12],PBM binding z-score [13],PBM binding z-score [14],PBM binding z-score [15],PBM binding z-score [16],PBM binding z-score [17],PBM binding z-score [18],PBM binding z-score [19],PBM binding z-score [20]
ATCTCTAGGGAAAGTTCAGTGAAAGATCGATAGA,0.806,1.28,0.993,0.942,0.681,1.42,0.591,1.84,0.725,1.51,0.291,0.739,0.561,0.968,1.06,1.52,1.46,1.38,1.07,2.61
TCTAGTTGGTCCAAGGTCACACACTCGAAATGCG,3.91,3.59,1.87,3.54,0.734,4.18,4.19,5.58,4.56,5.7,2.28,3.07,1.36,0.797,3.08,4.21,1.63,4.31,1.96,3.53
ATTATTAGTTGAGACGAGGGCAACCGATAGGTTG,1.13,0.675,1.08,0.406,0.941,0.603,0.713,0.504,0.68,0.781,0.469,1.43,1.76,1.3,1.77,1.72,1.69,1.4,2.49,1.48
GCTGGTTGGTCAGTAAAAGGTCACACACCGGTCG,3.32,4.46,4.47,4.09,1.04,4.38,2.91,4.89,2.71,4.59,0.091,2.51,0.438,0.205,3.78,5.07,1.42,6.03,2.87,4.3
TCTAGTAGGTTAGGGGCATTCAGAATGGCGTCGA,0.875,0.688,0.102,1.21,0.903,1.94,2,3.69,3.42,3.55,4.9,4.09,0.212,0.421,1.07,0.642,0.791,0.791,0.549,1.35
CAACCTAGGTCAAGAGGTCAAAGTCCGCTTCCCG,6.93,6.34,6.16,5.73,1.82,5.97,7.35,6.76,3.67,5.86,4.75,5.45,0.0311,-0.16,5.72,6.26,2.37,7.74,2.15,5.42
CTCGAAAGGTCGTGCTCGGGTGAGTATACCAAAC,5.24,3.9,-0.0589,3.32,-0.0126,4.83,2.25,3.88,1.18,2.3,0.705,1.72,0.595,-0.339,1.58,3.15,-0.25,4.22,-0.17,3.98
TCATATAGGTAAATGCTAGGCGAAAGTCCGATCT,0.564,0.758,0.304,0.58,-0.0313,0.932,0.63,2.22,3.7,2.88,3.99,1.93,1.19,0.583,0.561,0.4,0.459,0.458,0.728,0.249
CTCGAAAGGTCGGTTGAGGTGAGTCTACGGATAA,2.75,1.97,-0.215,1.29,-0.179,2.62,0.161,1.13,0.171,0.803,0.22,0.948,-0.0486,-0.386,1.13,3.39,-0.0836,2.2,-0.523,2.97
CGTCGAAGGTCAGCAGGTCAGTGAAAGCGACGTG,5.54,3.8,0.42,3.06,-0.433,4.76,4.28,4.81,1.5,2.88,2.98,3.25,-0.047,-1.4,4.2,3.44,0.233,4.8,1.59,5.24
TCTAGTTGGTCAAATGTCACACACTCGAAATGCG,0.894,0.965,0.736,1.29,0.913,2.93,5.26,6.74,5.88,7.55,2.7,3.59,1.9,2.34,2.58,1.09,0.666,1.67,1.52,1.89

# From the supplement of paper PMC6555819
